# Assay outcomes deposited in PubChem by several laboratories.
# The list is not random: actives were taken first. Their share in the collection is about 4.2%.
# Wnt bcat act: activates Wnt/beta-catenin signaling in a reporter cell assay; activator, plate reader; activation, % at 9.35 µM; actives 1.2% (n = 300,000); in the data active = activation above about 30%, passing the limit was not always enough; inconclusive = no clear call, values can overlap the other calls;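 also: 0% = neutral control wells and 100% = positive control wells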
# AHR activator: activators of human aryl hydrocarbon receptor; P35869; AHR-responsive luciferase reporter cells, luminescence; activation, % at 5 µM; actives 2.5% (n = 320,000); in the data active = activation above about 47%;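 also: 0% = vehicle wells and 100% = reference agonist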
# Target sequence (P35869 whole entry, looked up): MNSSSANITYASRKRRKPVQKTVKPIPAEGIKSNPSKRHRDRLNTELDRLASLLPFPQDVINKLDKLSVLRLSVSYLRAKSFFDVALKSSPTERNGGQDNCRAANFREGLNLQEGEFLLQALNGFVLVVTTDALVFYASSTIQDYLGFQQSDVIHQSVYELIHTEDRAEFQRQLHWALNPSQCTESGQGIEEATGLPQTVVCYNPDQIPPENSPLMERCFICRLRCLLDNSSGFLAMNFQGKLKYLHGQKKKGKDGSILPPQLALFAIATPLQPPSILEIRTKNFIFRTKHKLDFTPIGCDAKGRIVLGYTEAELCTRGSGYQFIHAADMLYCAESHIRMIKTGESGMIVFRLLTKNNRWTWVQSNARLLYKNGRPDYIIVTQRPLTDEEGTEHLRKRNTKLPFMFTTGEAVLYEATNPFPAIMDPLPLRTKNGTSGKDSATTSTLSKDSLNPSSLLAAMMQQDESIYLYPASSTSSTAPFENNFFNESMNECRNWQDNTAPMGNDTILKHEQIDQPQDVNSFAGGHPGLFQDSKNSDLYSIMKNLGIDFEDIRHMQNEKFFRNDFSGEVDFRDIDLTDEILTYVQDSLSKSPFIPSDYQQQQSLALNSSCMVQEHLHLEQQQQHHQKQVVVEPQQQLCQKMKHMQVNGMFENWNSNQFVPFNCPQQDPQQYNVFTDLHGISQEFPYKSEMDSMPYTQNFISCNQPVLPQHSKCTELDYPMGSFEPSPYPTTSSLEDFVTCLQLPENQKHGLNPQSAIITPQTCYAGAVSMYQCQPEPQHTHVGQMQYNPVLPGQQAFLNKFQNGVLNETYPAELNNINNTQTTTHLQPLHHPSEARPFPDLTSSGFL
# esBAF inh: inhibitors of esBAF chromatin remodeling in mouse ES cells. actives 2% (n = 350,000). reporter increase, % at 12.5 µM. Bmi1-luciferase knock-in reporter, 24 h; 100% = twice the neutral-well signal; in the data active = activation above about 40%; inconclusive = no clear call, values can overlap the other calls;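 also: 0% = median of the plate's neutral control wells and 100% = double that signal; a rise in the Bmi1 reporter signal indicates esBAF inhibition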
# GAA850 FXN act: activators of GAA850 frataxin (FXN) promoter. activation, % at 6 µM. AID 540364. HEK293 lucGAA850 FXN promoter luciferase reporter, 24 h; percent of 10 µM SAHA response. actives 0.56% (n = 360,000);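 active = activation above the average of all compounds screened plus 3 SD, cutoff fixed separately per campaign, cut at about 7.5% in these data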;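 also: 0% = DMSO wells and 100% = 10 µM SAHA wells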
# MITF TRPM1 HTS: MITF TRPM1 promoter activation in melanoma cells; SK-MEL-5 TRPM1-promoter luciferase, 24 h; % of positive control, neutral wells = 0; actives 0.75% (n = 300,000); AID 588334; activation, % at 12.5 µM;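 active = mean activation of at least 80% with every replicate also reaching 80%; inconclusive = mean reaches 80% but some replicate falls short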;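 also: 0% = neutral control wells and 100% = parthenolide positive control wells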
# GAA30 FXN cntr: GAA30 FXN promoter activation counter-screen; shares compounds with GAA850 FXN act; HEK293 lucGAA30 FXN promoter luciferase, 24 h; DMSO = 0%, 5 µM ipriflavone = 100%; activation, % at 6 µM; actives 66% (n = 1,900); AID 588350;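 active = mean activation above the mean of solvent-only control wells plus 3 SD, cut at about 22% in these data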;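 also: counterscreen of GAA850 promoter hits where activity marks nonselective or luminescence artifacts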
# GAA850 confirm: GAA850 FXN promoter activation confirmation | shares compounds with GAA850 FXN act | activation, % at 6 µM | actives 86% (n = 1,900) | HEK293 lucGAA850 FXN promoter luciferase reporter, 24 h; 100% = activation by SAHA | AID 588351;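 active = mean activation above a set limit taken from the primary screen, cut at about 8% in these data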;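 also: 0% = DMSO wells and 100% = 10 µM SAHA wells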
# esBAF Ring1 qPCR: esBAF inhibition confirmed by Ring1 de-repression | shares compounds with esBAF inh | mouse ESC E14, Ring1 mRNA RT-qPCR fold change | fold change at 33 µM | 550 tested, under 10 active | AID 743176;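 active = Ring1 gene expression raised more than 2-fold over untreated cells in both replicates at either tested dose; inconclusive = only one replicate above 2-fold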;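 also: Ring1 transcript normalised to actin housekeeping signal by TaqMan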
# esBAF Fgf4 qPCR: confirmation of esBAF inhibitors: Fgf4 repression in mouse ESCs; Fgf4 expression fold change at 33 µM; mouse ESC E14, Fgf4 mRNA qPCR fold change; hits give low values; actives 4% (n = 550); shares compounds with esBAF inh;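 active = Fgf4 expression under 0.8 fold of control in both repeat measurements at one or both tested doses; inconclusive = under 0.8 fold in just a single repeat measurement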;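 also: Fgf4 transcript normalised to actin in duplex TaqMan qPCR; cells exposed to compound for 24 h before lysis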
# Bmi1 derepress: esBAF inhibition confirmed by Bmi1 de-repression. AID 743180. mouse ESE14 ES cells, Bmi1 mRNA qPCR fold; hits give high values. fold change at 33 µM. 550 tested, under 10 active. shares compounds with esBAF inh;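 active = Bmi1 expression fold change above 6 at either tested concentration, seen in replicate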;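 also: higher fold means more Bmi1 de-repression and stronger esBAF inhibition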
# A549 cytotox: kills or reduces viability of A549 cells | shares compounds with esBAF inh | A549 cytotoxicity, plate reader | cell viability change % (negative = cytotoxic), % at 25 µM, hits read low | 550 tested, under 10 active; call rule not given here
# HepG2 tox SP: kills or reduces viability of HepG2 cells; shares compounds with esBAF inh; HepG2 cytotoxicity, plate reader; hits give low values; activity change, negative = inhibition, % at 25 µM; actives 4% (n = 550); AID 743189; in the data active = activity change below about -50%
# HEK293 tox SP: cytotoxicity in HEK293 cells. plate reader. activity change, negative = inhibition, % at 25 µM, hits read low. shares compounds with esBAF inh. actives 3% (n = 550); in the data active = activity change below about -38%, passing the limit was not always enough
# Numbers without * were called inactive; ? = inconclusive; . = no result shown.
SMILES,Wnt bcat act,AHR activator,esBAF inh,GAA850 FXN act,MITF TRPM1 HTS,esBAF Ring1 qPCR,esBAF Fgf4 qPCR,Bmi1 derepress,A549 cytotox,HepG2 tox SP,HEK293 tox SP,others
C=CCn1c(NCc2ccc(OC)cc2O)nc2ccccc21,4,1,61*,3,.,1,0.96,1.8,-5,-68*,-11,
Nc1cc2c(cc1Cl)-c1ccccc1C2,0,.,108*,6,67,0.86,0.82,1.6,-3,15,-4,
C[C@H]1CN([C@@H](C)CO)C(=O)c2cc(NS(C)(=O)=O)ccc2O[C@H]1CN(C)CC1CCCCC1,.,.,-4,.,.,.,.,.,.,.,.,
CCOc1ccc(/C=N/Nc2ccccc2)cc1,12,19,27,0,-6,.,.,.,.,.,.,
c1ccc2nc3c(ccc4ccccc43)cc2c1,2,.,70*,7.7*,28,0.92,1,1.1,-12,31,-17,GAA30 FXN cntr=106*;GAA850 confirm=37*
C[C@@H]1CN([C@@H](C)CO)S(=O)(=O)c2ccc(C3=CCCCC3)cc2O[C@@H]1CN(C)C(=O)Nc1ccc2c(c1)OCO2,.,.,2,.,.,.,.,.,.,.,.,
Cc1ccc(O)c(-c2cc(-c3ccccc3F)[nH]n2)c1,.,27,.,5,26,.,.,.,.,.,.,
Fc1ccc(NC(=S)Nc2cccc3cnccc23)cc1,10,11,.,1,-32,.,.,.,.,.,.,
CSc1ccccc1NC(=O)c1ccc(N2CCCC2=O)cc1,24,1,73*,6,58,1.2,0.82,1.3,-3,-15,5,
C[C@H]1CCCCO[C@H](CN(C)S(=O)(=O)c2ccc(F)cc2)[C@@H](C)CN([C@@H](C)CO)C(=O)c2cc(NC(=O)CCC(F)(F)F)ccc2O1,.,.,-2,.,.,.,.,.,.,.,.,
C=CCn1cccc(C(=O)Nc2ccc(Cl)cc2)c1=O,15,51*,63*,5,82*,1.2,0.94,1.2,6,-20,-15,
C=CCn1cccc(C(=O)Nc2ccc(OC)c(OC)c2)c1=O,2,25,.,3,9,.,.,.,.,.,.,
Cc1ccc2c(CN(C)Cc3cccc(F)c3)cc(=O)oc2c1,0,6,90*,6,88*,0.97,?,1.6,4,-6,-11,
O=C(N/N=C/c1cccs1)c1cccc2cc[nH]c12,7,33,57*,4,28,1.4,1.1,1.3,-16,20,1,
CC(C)(C)Nc1nc(Cl)nc(Nc2ccccc2)n1,9,8,59*,4,.,1.3,?,1.6,-10,1,-14,
Cc1cccc(NC(=O)c2cnc3n(c2=O)CCS3)c1,.,5,.,7,59,.,.,.,.,.,.,
Fc1cccc(F)c1/C=N/NC(=S)Nc1cccnc1,-1,43,.,2,12,.,.,.,.,.,.,
COC(=O)[C@H]1[C@H](CO)[C@H]2Cn3c(ccc(-c4cccc(F)c4)c3=O)[C@H]2N1Cc1ccccn1,.,.,-1,.,.,.,.,.,.,.,.,
Cc1cc(NC(=O)Nc2ccc3c(ccn3C)c2)sn1,25,25,81*,4,106*,1.5,0.94,1.5,-2,1,-11,
CN(C)c1ccc(N=Nc2ccccc2C(=O)OCC(=O)Nc2ccccc2C(F)(F)F)cc1,4,.,54*,7.6*,6,1.2,1,1.7,-14,1,-17,GAA30 FXN cntr=73*;GAA850 confirm=23*
Nc1n[nH]c(N)c1N=Nc1ccc(Cl)cc1,-3,-1,53*,8.7*,53,1.4,1.1,1.9,0,3,5,GAA30 FXN cntr=71*;GAA850 confirm=15*
N#Cc1c(/N=C/c2cccs2)sc2c1CCC2,4,4,105*,4,.,1.1,?,1.2,-10,-9,-4,
O=C1C(=Cc2cccs2)C(=O)c2ccccc21,.,12,.,1,9,.,.,.,.,.,.,
Cn1cccc1C(=O)NC1CCCCCC1,17,6,64*,4,96*,1.1,0.8,1.5,-14,-49,-19,
CCC(=O)N1C[C@@H]2[C@H](c3ccccc31)[C@H](CO)N2C(=O)CC,.,.,-3,.,.,.,.,.,.,.,.,
SMILES,Wnt bcat act,AHR activator,esBAF inh,GAA850 FXN act,MITF TRPM1 HTS,esBAF Ring1 qPCR,esBAF Fgf4 qPCR,Bmi1 derepress,A549 cytotox,HepG2 tox SP,HEK293 tox SP,others
CSc1nnc(NC(=O)C23CC4CC(CC(C4)C2)C3)s1,13,7,58*,4,46,1.1,?,1,-15,-22,-8,
CCN(C(=O)c1cccs1)c1nnc(-c2ccncc2)s1,18,0,58*,2,18,1.2,0.97,0.9,-4,-24,-9,
CC(C)c1ccc(NC(=S)NC2CCCCCC2)cc1,-1,12,.,3,62,.,.,.,.,.,.,
C[C@@H]1CN([C@@H](C)CO)C(=O)c2cc(-c3ccccc3)cnc2O[C@H]1CN(C)C(=O)Cc1ccccn1,.,.,5,.,.,.,.,.,.,.,.,
COc1ccc(-c2csc(NNC3=NCCCCC3)n2)cc1,20,31,.,.,.,.,.,.,.,.,.,
Cc1cc2oc(=O)cc(CN(C)Cc3cccc(F)c3)c2cc1Cl,3,5,15,1,17,.,.,.,.,.,.,
C[C@H]1CN([C@@H](C)CO)C(=O)CCCn2nncc2CO[C@@H]1CN(C)Cc1cccnc1,.,.,1,.,.,.,.,.,.,.,.,
Cc1cc(C(=O)Nc2sc(C)c(-c3ccc(F)cc3)c2C(N)=O)no1,.,5,78*,8.4*,79,1,0.97,1.4,7,-17,-3,GAA30 FXN cntr=106*;GAA850 confirm=31*
CCOC(=O)C1=C(CSc2nc(-c3ccccc3)ccc2C#N)OC(N)=C(C#N)C1c1cccnc1 (stereo unspecified),.,32,73*,5,49,1.2,?,1.7,-6,-16,11,
CC(C)(C)C(=O)N1CCN(c2nc3ccccc3s2)CC1,20,0,64*,7,122*,1.2,0.87,1.1,3,11,-3,
NC(=O)c1ccc(CSc2nc3ccccc3s2)cc1,19,19,54*,7,55,1.4,0.87,1.7,-8,6,-12,
